Measurements as given in PubChem BioAssay (Tox21).
Values joined by “and” are separate entries in the source; they are usually repeats but may differ in a detail not shown here. Equal entries are not always repeated. Results filed as inconclusive are left out. A call without a number means that no potency is given here. Where a structure was tested more than once in an assay, its records may differ in their call. Active and inactive are the calls of the source. The call rests on the fitted dose curve; in most records, active means well fitted curve in the direction sought with a large enough effect in the repeat runs; inconclusive means weak or mixed curves; inactive means no such curve, though single readings can be large; an effect the other way counts as inactive or inconclusive.

Experiments:
[1] = molecular target: Cytochrome P450 2D6 (Homo sapiens) (UniProt P10635); experiment: Cytochrome P450 Family 2 Subfamily D Member 6 (CYP2D6) small molecule antagonists: luciferase reporter qHTS assay (AID 1671196); further: nearly all actives have a fitted effect of over 50% in size; on activity change, negative = inhibition: series mostly up to about 120 µM
Method in brief: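 Room-temperature luminescent CYP2D6 activity assay: compound preincubated 10 min with enzyme–substrate mix, NADPH-initiated reaction 1 h, detection reagent 20 min before reading.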

[2] = molecular target: Cytochrome P450 2C9 (Homo sapiens) (UniProt P11712); experiment: Cytochrome P450 Family 2 Subfamily C Member 9 (CYP2C9) small molecule antagonists: luciferase reporter qHTS assay (AID 1671198); further: nearly all actives have a fitted effect of over 50% in size; on activity change, negative = inhibition: series mostly up to about 120 µM
Method in brief: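 CYP2C9 activity was measured with a P450-Glo proluciferin substrate. Enzyme–substrate mix was held with compound for 10 min at room temperature, then NADPH regeneration solution was added for 1 h at 37C. Luciferin product was read as luminescence.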

[3] = molecular target: Cytochrome P450 1A2 (Homo sapiens) (UniProt P05177); experiment: Cytochrome P450 Family 1 Subfamily A Member 2 (CYP1A2) small molecule antagonists: luciferase reporter qHTS assay (AID 1671199); further: nearly all actives have a fitted effect of over 50% in size; on activity change, negative = inhibition: series mostly up to about 120 µM
Method in brief: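 Room-temperature CYP1A2 reaction with proluciferin substrate: compounds added from DMSO, 10 min preincubation, NADPH regeneration for 1 h. Luciferin detection reagent then added; luminescence recorded as RLU.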

[4] = molecular target: Voltage-gated inwardly rectifying potassium channel KCNH2 (Homo sapiens) (UniProt Q12809); experiment: Human Ether-a-go-go-Related Gene (hERG) channel small molecule antagonists: fluorescence cell-based qHTS assay (AID 1671200); further: nearly all actives have a fitted effect of over 50% in size;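 on activity change, negative = inhibition: hERG-expressing U2OS cells given a thallium stimulus after FluxOR II dye loading; series mostly up to about 77 µM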
Method in brief: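 In this thallium-flux screen, overnight-cultured U2OS cells bearing the channel are dye-loaded in darkness for an hour, rested 10 min at room temperature, and then monitored kinetically at 480/540 nm for two minutes post-stimulus.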

[5] = molecular target: Cytochrome P450 2C19 (Homo sapiens) (UniProt P33261); experiment: Cytochrome P450 Family 2 Subfamily C Member 19 (CYP2C19) small molecule antagonists: luciferase reporter qHTS assay (AID 1671197); further: nearly all actives have a fitted effect of over 65% in size; on activity change, negative = inhibition: series mostly up to about 120 µM
Method in brief: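 Inhibition of CYP2C19 was scored from loss of luminescence in a P450-Glo proluciferin substrate assay, NADPH-started and run 1 h at 37C, with ketoconazole as positive control.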

[6] = molecular target: Cytochrome P450 3A4 (Homo sapiens) (UniProt P08684); experiment: Cytochrome P450 Family 3 Subfamily A Member 4 (CYP3A4) small molecule antagonists: luciferase reporter qHTS assay (AID 1671201); further: nearly all actives have a fitted effect of over 50% in size; on activity change, negative = inhibition: series mostly up to about 120 µM
Method in brief: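 CYP3A4 activity was followed with a P450-Glo proluciferin substrate. Test compounds in DMSO were preincubated 10 min; NADPH regeneration then ran 1 h, and light output was read 20 min after detection reagent.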
Potency means the concentration at half of the fitted maximal effect.

Chain of Cytochrome P450 2C19 (Homo sapiens) (P33261 whole entry, looked up): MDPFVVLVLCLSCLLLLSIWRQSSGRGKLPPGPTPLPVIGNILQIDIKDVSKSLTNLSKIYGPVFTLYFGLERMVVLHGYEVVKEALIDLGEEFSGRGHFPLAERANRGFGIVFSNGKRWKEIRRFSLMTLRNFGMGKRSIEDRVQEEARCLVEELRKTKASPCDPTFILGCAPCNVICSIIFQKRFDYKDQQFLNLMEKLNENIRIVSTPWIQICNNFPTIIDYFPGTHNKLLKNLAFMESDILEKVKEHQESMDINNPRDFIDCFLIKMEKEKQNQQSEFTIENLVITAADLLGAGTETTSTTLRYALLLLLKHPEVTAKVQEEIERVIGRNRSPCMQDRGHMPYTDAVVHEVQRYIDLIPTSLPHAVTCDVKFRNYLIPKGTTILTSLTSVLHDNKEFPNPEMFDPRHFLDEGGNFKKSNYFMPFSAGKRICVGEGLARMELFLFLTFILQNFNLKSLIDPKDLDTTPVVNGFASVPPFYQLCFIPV
Chain of Cytochrome P450 3A4 (Homo sapiens) (P08684 whole entry, looked up): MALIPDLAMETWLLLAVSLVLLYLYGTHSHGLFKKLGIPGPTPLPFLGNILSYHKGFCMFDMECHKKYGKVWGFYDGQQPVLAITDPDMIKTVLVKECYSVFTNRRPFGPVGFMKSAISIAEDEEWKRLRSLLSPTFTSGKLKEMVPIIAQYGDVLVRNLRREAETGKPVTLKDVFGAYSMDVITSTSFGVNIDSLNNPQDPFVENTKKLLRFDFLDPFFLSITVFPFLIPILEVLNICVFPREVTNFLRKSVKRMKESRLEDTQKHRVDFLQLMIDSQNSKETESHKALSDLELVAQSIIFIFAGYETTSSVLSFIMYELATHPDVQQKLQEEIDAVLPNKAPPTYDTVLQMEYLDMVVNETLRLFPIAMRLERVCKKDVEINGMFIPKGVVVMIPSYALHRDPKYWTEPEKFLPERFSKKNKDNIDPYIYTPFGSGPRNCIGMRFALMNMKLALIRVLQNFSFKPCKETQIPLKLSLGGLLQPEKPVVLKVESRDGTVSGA
Chain of Cytochrome P450 2D6 (Homo sapiens) (P10635 whole entry, looked up): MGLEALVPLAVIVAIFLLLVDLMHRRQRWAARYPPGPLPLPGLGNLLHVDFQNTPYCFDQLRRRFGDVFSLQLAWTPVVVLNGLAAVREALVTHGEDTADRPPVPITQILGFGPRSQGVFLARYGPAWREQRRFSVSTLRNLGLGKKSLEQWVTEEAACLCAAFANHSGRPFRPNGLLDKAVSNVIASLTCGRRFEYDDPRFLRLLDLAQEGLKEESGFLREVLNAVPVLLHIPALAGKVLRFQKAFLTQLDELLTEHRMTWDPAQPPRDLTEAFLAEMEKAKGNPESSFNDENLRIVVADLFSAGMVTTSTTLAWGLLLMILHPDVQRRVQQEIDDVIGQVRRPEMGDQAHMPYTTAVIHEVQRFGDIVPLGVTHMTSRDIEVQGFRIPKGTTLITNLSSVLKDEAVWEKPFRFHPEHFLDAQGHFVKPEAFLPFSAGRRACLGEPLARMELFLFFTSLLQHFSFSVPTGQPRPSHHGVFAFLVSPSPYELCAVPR
Chain of Cytochrome P450 1A2 (Homo sapiens) (P05177 whole entry, looked up): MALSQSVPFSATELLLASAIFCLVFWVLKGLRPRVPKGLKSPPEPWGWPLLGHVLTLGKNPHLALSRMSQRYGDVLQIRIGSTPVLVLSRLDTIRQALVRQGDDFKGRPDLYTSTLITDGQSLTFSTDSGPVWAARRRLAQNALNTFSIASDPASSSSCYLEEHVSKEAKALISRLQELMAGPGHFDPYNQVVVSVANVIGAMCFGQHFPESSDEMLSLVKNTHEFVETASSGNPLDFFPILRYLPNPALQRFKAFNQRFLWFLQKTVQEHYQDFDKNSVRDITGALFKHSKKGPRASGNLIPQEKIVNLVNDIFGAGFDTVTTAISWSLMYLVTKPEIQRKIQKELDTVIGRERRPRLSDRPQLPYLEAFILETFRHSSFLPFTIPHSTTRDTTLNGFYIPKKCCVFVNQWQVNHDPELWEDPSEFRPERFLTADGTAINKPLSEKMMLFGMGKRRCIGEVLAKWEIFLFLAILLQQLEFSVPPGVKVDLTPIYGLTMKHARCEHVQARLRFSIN
Chain of Voltage-gated inwardly rectifying potassium channel KCNH2 (Homo sapiens) (Q12809 whole entry, looked up): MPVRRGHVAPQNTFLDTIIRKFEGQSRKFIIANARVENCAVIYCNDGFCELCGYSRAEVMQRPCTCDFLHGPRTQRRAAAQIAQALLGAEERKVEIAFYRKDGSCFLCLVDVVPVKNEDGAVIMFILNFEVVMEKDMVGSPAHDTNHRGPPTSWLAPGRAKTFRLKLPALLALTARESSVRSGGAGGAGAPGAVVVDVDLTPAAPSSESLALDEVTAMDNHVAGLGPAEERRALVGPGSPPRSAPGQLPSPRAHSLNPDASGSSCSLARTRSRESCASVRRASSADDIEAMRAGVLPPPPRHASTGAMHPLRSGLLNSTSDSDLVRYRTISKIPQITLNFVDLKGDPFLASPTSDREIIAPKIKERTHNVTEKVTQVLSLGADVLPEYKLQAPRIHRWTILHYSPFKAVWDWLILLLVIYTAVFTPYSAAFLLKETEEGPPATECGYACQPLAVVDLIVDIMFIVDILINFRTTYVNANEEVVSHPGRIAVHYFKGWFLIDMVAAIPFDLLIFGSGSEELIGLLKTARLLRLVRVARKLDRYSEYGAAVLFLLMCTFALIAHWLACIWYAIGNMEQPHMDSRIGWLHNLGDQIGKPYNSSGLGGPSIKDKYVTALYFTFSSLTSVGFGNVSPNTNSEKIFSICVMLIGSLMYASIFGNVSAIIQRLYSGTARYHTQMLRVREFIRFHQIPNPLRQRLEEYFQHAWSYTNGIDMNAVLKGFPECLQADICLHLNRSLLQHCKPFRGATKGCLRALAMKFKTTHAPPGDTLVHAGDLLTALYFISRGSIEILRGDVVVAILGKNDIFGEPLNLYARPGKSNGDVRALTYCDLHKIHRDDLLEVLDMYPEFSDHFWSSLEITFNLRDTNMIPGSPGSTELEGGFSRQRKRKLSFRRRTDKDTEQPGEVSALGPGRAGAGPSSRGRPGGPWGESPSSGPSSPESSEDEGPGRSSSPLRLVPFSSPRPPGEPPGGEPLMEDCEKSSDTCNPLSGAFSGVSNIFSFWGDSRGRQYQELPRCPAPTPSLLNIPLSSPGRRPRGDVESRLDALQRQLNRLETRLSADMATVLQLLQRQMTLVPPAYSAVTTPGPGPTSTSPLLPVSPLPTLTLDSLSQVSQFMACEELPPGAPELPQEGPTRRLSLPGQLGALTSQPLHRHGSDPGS
Chain of Cytochrome P450 2C9 (Homo sapiens) (P11712 whole entry, looked up): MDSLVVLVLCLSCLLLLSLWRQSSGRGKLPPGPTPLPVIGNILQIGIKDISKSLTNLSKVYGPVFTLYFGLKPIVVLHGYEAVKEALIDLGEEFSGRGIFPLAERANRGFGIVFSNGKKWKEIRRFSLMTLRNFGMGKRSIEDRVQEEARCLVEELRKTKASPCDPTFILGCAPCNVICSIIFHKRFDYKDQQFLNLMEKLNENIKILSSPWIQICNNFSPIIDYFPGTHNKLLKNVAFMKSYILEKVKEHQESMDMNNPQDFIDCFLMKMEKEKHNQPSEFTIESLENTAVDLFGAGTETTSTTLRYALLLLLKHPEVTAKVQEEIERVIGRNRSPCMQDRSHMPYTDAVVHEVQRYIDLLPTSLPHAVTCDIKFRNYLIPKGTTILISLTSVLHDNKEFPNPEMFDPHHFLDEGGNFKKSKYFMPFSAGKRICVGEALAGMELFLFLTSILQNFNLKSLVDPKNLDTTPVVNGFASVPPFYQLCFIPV

Compound	Potency [1]	Potency [2]	Potency [3]	Potency [4]	Potency [5]	Potency [6]	activity change, negative = inhibition [5]	activity change, negative = inhibition [3]
O=C(/C=C/C=C/c1ccc2c(c1)OCO2)N1CCCCC1	63.4 µM (active) and 44.8 µM (active)	12.7 µM (active) and 35.6 µM (active)	28.3 µM (active) and 22.4 µM (active)	inactive	–	–	–	–
CC(CCC(=O)O)(c1ccc(O)cc1)c1ccc(O)cc1	inactive and 25.2 µM (active)	–	inactive	inactive	71.8 µM (active) and 35.6 µM (active)	inactive	–	–
c1cc(-c2ccncc2)ccn1	–	40.3 µM (active) and 35.6 µM (active)	40.3 µM (active) and 35.6 µM (active)	inactive	35.9 µM (active)	inactive	–	–
COc1ccc(OC)c(C(O)CNC(=O)CN)c1 (configuration not stated)	inactive	–	–	inactive	20 µM (active) and 24.5 µM (active)	–	–	–
CN(C)CCC=C1c2ccccc2CCc2ccccc21	2.52 µM (active) and 5.64 µM (active) and 5.49 µM (active)	inactive	inactive	–	7.97 µM (active) and 31.7 µM (active)	inactive	–	–
CCC(C)(O)CCCC(C)C (configuration not stated)	–	inactive	inactive	inactive	inactive	inactive	–	–
O=CCCCC=O	–	inactive	inactive	inactive	inactive	inactive	–	–
C/C=C/C(=O)O	–	inactive	inactive	inactive	inactive	inactive	–	–
C#C[C@]1(O)CC[C@H]2[C@@H]3CCc4cc(OC)ccc4[C@H]3CC[C@@]21C	–	5.64 µM (active) and 6.92 µM (active)	7.1 µM (active) and 9.77 µM (active)	inactive	3.56 µM (active) and 2.19 µM (active)	–	–	–
CC(C)OC=O	–	inactive	inactive	inactive	inactive	inactive	–	–
CN(C)CCN(Cc1cccs1)c1ccccn1	–	inactive	inactive and 27.5 µM (active)	–	inactive	–	–	–
CCCC(=O)O	inactive	inactive	inactive	inactive	–	inactive	–	–
Clc1nc(Cl)c(Cl)c(Cl)c1Cl	–	inactive	inactive	inactive	31.9 µM (active)	inactive	–	–
O=C(Nc1ccc([N+](=O)[O-])cc1Cl)c1cc(Cl)ccc1O	–	25.2 µM (active)	20 µM (active)	inactive	–	–	-2.19% [at 23.6 µM] (inactive)	-15.9% [at 23.6 µM] (inactive)
CC(C)(C)NC(=O)[C@H]1CC[C@H]2[C@@H]3CC[C@H]4NC(=O)C=C[C@]4(C)[C@H]3CC[C@]12C	inactive	–	inactive	inactive	–	inactive	–	–
O=C1c2cccc(O)c2C(=O)c2c(O)cccc21	inactive	–	9.03 µM (active) and 6.45 µM (active)	inactive	28.6 µM (active) and 38.9 µM (active)	inactive	–	–
c1ccc(Nc2ccccc2)cc1	inactive	35.6 µM (active) and 39.9 µM (active)	35.6 µM (active)	inactive	4.48 µM (active) and 22.4 µM (active)	3.17 µM (active) and inactive	–	–
CC1=CCC(C(C)(C)O)CC1 (configuration not stated)	–	inactive	inactive	inactive	inactive	inactive	–	–
COC(=O)c1ccccc1	–	inactive	inactive	inactive	inactive	inactive	–	–
CCC(C)c1ccccc1O (configuration not stated)	inactive	–	–	inactive	inactive	inactive	–	–
CC(C)OB(OC(C)C)OC(C)C	inactive	inactive	inactive	inactive	40 µM (active) and inactive	inactive	–	–
COc1cc([C@@H]2c3cc4c(cc3[C@H](O)[C@H]3COC(=O)[C@H]23)OCO4)cc(OC)c1OC	inactive	2.83 µM (active) and 2.19 µM (active)	35.6 µM (active)	inactive	–	–	–	–
Nc1ccccc1N	36.4 µM (active) and 7.31 µM (active)	–	2.58 µM (active) and 13.8 µM (active)	inactive	40.9 µM (active) and 17.8 µM (active)	–	–	–
Cn1cnc([N+](=O)[O-])c1Sc1ncnc2nc[nH]c12	44.5 µM (active) and inactive	inactive	inactive	inactive	–	inactive	–	–
CCCCCCCCCCCO	inactive	–	–	inactive	20.5 µM (active) and inactive	inactive	–	–
CCC(C)OC(=O)c1ccc(O)cc1 (configuration not stated)	63.3 µM (active)	–	20.1 µM (active) and 35.6 µM (active)	inactive	35.8 µM (active) and 25.2 µM (active)	inactive	–	–
c1ccc2cc(Nc3ccc(Nc4ccc5ccccc5c4)cc3)ccc2c1	inactive	inactive	–	inactive	inactive	inactive	–	–

Compound	Potency [1]	Potency [2]	Potency [3]	Potency [4]	Potency [5]	Potency [6]	activity change, negative = inhibition [5]	activity change, negative = inhibition [3]
C=C(C)C(=O)OCCOC(=O)C(=C)C	–	inactive	inactive and 35.6 µM (active)	inactive	inactive	inactive	–	–
Nc1ncn([C@@H]2O[C@H](CO)[C@@H](O)[C@H]2O)c(=O)n1	inactive	inactive	inactive	inactive	–	inactive	–	–
Nc1ccc(S(=O)(=O)Nc2cnc3ccccc3n2)cc1	inactive	11.2 µM (active) and 15.5 µM (active)	–	inactive	39.9 µM (active)	inactive	–	–
CC(=O)CC/C=C(\C)CCC=C(C)C	–	inactive and 35.6 µM (active)	inactive and 39.9 µM (active)	inactive	inactive and 39.9 µM (active)	inactive and 17.8 µM (active)	–	–
O=C1OC2(c3cc(Br)c(O)c(Br)c3Oc3c2cc(Br)c(O)c3Br)c2c(Cl)c(Cl)c(Cl)c(Cl)c21	–	10 µM (active) and 17.2 µM (active)	12.6 µM (active)	inactive	38.4 µM (active)	71.1 µM (active) and inactive	–	–
COc1ccc(C(=O)CC(=O)c2ccc(C(C)(C)C)cc2)cc1	–	21.5 µM (active)	34.1 µM (active)	inactive	8.57 µM (active) and inactive	inactive	–	–
CC(C)=CCC/C(C)=C\CO	–	–	–	inactive	–	–	–	–
NNc1ccc(C(=O)O)cc1	–	10.2 µM (active)	32.1 µM (active) and 32 µM (active)	inactive	32.1 µM (active) and 40.3 µM (active)	inactive	–	–
CC(C)CC(C)(O)C#CC(C)(O)CC(C)C (configuration not stated)	–	–	–	inactive	–	–	–	–
Oc1ccc(O)cc1	–	–	inactive	inactive	inactive	inactive	–	–
CCCCOCCOCCOCCO	–	inactive	–	inactive	inactive	inactive	–	–
CCCCNS(=O)(=O)c1ccccc1	–	35.1 µM (active) and 35.6 µM (active)	inactive	inactive	7.01 µM (active) and 17.8 µM (active)	inactive	–	–
CC(=O)O[C@]1(C(C)=O)CC[C@H]2[C@@H]3C=C(Cl)C4=CC(=O)[C@@H]5C[C@@H]5[C@]4(C)[C@H]3CC[C@@]21C	–	15.9 µM (active) and 31.7 µM (active) and 13.8 µM (active)	inactive	inactive	inactive and 39.9 µM (active)	inactive	–	–
COc1cccc2c1C(=O)c1c(O)c3c(c(O)c1C2=O)C[C@@](O)(C(=O)CO)C[C@@H]3O[C@H]1C[C@H](N)[C@H](O)[C@H](C)O1	–	–	–	inactive	inactive	–	–	–
C=CC(C)(CCC=C(C)C)OC(C)=O (configuration not stated)	–	inactive and 35.6 µM (active)	inactive	inactive	inactive and 17.8 µM (active)	inactive and 28.3 µM (active)	–	–
COC(=O)C1=C(C)NC(C)=C(C(=O)OCCN(C)Cc2ccccc2)C1c1cccc([N+](=O)[O-])c1 (configuration not stated)	–	–	inactive	10.9 µM (active) and 8.49 µM (active)	–	–	–	–
Nc1ccc(Nc2ccccc2)cc1	–	15.7 µM (active) and 25.2 µM (active) and 10 µM (active)	35.2 µM (active) and 35.6 µM (active) and 31.7 µM (active)	inactive	24.9 µM (active) and 10 µM (active) and 12.6 µM (active)	5.58 µM (active) and 11.3 µM (active) and 7.96 µM (active)	–	–
C#C[C@]1(O)CC[C@H]2[C@@H]3CCC4=Cc5oncc5C[C@]4(C)[C@H]3CC[C@@]21C	–	–	inactive	inactive	–	–	–	–
CC(C)=CCCC(C)CCO (configuration not stated)	–	inactive	–	inactive	inactive and 50.2 µM (active)	inactive and 39.9 µM (active)	–	–
O=P(O)(O)O	–	–	–	inactive	–	–	–	–
C[C@]12CC[C@H]3[C@@H](CCC4=CC(=O)CC[C@@]43C)[C@@H]1CC[C@@H]2C(=O)CO	–	39.9 µM (active) and 27.5 µM (active)	–	inactive	7.1 µM (active) and 8.71 µM (active)	inactive	–	–
c1ccc2c(c1)Oc1ccccc1S2	–	–	12.8 µM (active) and 8.94 µM (active)	–	inactive and 71 µM (active)	inactive	–	–
O=[N+]([O-])c1ccc2c(c1)Cc1ccccc1-2	–	–	2 µM (active) and 8.94 µM (active)	inactive	22.4 µM (active) and 20 µM (active)	inactive	–	–
c1ccncc1	–	inactive	inactive	inactive	inactive	inactive	–	–
Brc1cc(Oc2cc(Br)c(Br)c(Br)c2Br)c(Br)c(Br)c1Br	–	–	inactive	inactive	10.1 µM (active) and inactive	inactive	–	–
CC(C)Oc1ccc2c(=O)c(-c3ccccc3)coc2c1	–	17.4 µM (active) and 27.5 µM (active)	12.3 µM (active) and 6.45 µM (active)	inactive	inactive	inactive	–	–
